This is an account of results in ChEMBL document CHEMBL3988442, “University of Dundee, Small-Polar-MMV Screening Library” (2021).

Common to all, as to set-up: scale not given: direction of the effect not stated beside the values
In test [1] the target is Protein translocase subunit SecA (Escherichia coli (strain K12)) (UniProt P10408). Kind of test: Assay to Identify E. coli SecA ATPase Inhibitors. The test is classed as functional. Conditions: 30 µM.
For test [2], the target named is T1, Ubiquitin-activating enzyme e1, putative (Leishmania donovani (strain BPK282A1)) (UniProt E9BSI1).
T1 sequence (whole entry): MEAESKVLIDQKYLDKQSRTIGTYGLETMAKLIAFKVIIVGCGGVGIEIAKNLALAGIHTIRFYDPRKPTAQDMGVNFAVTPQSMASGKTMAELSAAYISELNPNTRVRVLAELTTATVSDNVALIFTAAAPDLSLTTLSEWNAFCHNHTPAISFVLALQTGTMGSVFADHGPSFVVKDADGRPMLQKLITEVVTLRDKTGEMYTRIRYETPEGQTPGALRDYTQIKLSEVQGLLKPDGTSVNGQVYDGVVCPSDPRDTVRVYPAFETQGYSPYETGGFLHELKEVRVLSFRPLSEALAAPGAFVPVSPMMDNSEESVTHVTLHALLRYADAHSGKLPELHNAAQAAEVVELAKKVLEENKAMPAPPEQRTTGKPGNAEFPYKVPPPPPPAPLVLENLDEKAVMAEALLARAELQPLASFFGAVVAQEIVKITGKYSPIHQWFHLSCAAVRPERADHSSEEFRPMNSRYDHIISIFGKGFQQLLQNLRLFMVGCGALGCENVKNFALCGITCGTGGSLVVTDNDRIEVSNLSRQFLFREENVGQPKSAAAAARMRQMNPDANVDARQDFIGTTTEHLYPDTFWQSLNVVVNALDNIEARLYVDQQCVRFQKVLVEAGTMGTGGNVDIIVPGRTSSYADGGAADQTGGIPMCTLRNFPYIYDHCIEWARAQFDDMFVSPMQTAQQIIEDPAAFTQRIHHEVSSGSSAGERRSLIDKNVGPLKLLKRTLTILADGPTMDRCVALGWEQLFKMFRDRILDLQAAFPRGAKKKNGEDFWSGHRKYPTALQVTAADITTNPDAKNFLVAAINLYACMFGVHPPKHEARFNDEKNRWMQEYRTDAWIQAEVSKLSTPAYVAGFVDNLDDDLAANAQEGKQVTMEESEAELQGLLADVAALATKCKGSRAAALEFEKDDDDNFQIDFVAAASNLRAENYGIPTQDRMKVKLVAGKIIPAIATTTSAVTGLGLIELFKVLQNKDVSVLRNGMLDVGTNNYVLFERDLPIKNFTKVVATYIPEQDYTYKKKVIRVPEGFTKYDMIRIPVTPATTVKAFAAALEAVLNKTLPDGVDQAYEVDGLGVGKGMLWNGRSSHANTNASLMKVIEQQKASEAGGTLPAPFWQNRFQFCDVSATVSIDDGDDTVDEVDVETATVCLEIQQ
Put plainly: Leishmania donovani Ubiquitin Activating Enzyme (LdE1). The test is classed as functional. Conditions: 30 µM.

Test [3] addresses AMP-activated protein kinase, AMPK (Homo sapiens) (UniProt P54646+O43741+P54619+Q9UGJ0+Q9Y478+Q13131+Q9UGI9). Kind of test: AMP-dependent Kinase enzyme assay. An in vitro enzyme assay that detects ADP turnover that is directly proportional to AMPK activity. This uses naive AMPK that is activated during the assay with MK-8722. The test is classed as functional. Conditions: 30 µM.

For test [4], the target named is Sialic acid-binding Ig-like lectin 9 (Homo sapiens) (UniProt Q9Y336). Kind of test: Hs-Siglec9 ALPHAscreen SOP 20170721. Conditions: 10 µM. On the technique in general: Alpha assays give light when donor and acceptor beads are brought close together.
Test [5] relates to Trypanosoma cruzi. Kind of test: Trypanosoma cruzi phosphomannomutase and mannose-1-phosphate guanylyltransferase assay. The test is classed as functional. Conditions: 10 µM.
For test [6], the target named is T2, Arginase-2, mitochondrial (Homo sapiens) (UniProt P78540).
T2 sequence (whole entry): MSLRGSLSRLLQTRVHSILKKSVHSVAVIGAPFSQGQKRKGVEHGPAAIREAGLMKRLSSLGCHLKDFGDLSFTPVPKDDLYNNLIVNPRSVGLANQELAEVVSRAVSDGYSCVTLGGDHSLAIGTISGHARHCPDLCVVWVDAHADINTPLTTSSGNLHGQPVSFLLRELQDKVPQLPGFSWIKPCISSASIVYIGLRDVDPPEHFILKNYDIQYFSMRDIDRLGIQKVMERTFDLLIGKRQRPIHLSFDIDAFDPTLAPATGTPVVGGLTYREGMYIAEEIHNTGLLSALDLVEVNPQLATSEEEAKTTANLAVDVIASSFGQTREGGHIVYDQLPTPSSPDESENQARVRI
Put plainly: in vitro enzyme assay to detect the production of urea directly proportional to the activity of Arginase II. Further: in the data most compounds retested in dose-response had high values. Conditions: 33.3 µM. The test is classed as functional.

The target in test [7] is T3, Proteasome subunit beta (Trypanosoma cruzi) (UniProt O96673).
T3 sequence (whole entry): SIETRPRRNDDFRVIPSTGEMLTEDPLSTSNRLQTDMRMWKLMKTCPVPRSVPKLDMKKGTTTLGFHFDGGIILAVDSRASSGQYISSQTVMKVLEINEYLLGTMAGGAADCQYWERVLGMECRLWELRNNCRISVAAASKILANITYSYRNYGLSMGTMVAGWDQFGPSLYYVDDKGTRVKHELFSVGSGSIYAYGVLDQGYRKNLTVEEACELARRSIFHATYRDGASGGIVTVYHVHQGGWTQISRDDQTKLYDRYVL
Kind of test: Trypanosoma cruzi proteasome chymotrypsin-like activity (TcProtChymo) assay. Further: in the data most compounds retested in dose-response had high values. The test is classed as functional. Conditions: 9.37 µM.

The species entered for test [8] is Homo sapiens. Put plainly: To identify inhibition of the IFN signalling (Jak-Stat) pathway via expression of an eGFP reporter gene under the control of an IFN-stimulated response element (ISRE) containing MxA promoter. The test is classed as functional. Conditions: 30 µM. For orientation: In a reporter assay the amount or activity of a reporter protein is the signal.

Test [9] has as its target T4, Tyrosyl-tRNA synthetase, putative (Trypanosoma cruzi (strain CL Brener)) (UniProt Q4DSP6).
T4 sequence (whole entry): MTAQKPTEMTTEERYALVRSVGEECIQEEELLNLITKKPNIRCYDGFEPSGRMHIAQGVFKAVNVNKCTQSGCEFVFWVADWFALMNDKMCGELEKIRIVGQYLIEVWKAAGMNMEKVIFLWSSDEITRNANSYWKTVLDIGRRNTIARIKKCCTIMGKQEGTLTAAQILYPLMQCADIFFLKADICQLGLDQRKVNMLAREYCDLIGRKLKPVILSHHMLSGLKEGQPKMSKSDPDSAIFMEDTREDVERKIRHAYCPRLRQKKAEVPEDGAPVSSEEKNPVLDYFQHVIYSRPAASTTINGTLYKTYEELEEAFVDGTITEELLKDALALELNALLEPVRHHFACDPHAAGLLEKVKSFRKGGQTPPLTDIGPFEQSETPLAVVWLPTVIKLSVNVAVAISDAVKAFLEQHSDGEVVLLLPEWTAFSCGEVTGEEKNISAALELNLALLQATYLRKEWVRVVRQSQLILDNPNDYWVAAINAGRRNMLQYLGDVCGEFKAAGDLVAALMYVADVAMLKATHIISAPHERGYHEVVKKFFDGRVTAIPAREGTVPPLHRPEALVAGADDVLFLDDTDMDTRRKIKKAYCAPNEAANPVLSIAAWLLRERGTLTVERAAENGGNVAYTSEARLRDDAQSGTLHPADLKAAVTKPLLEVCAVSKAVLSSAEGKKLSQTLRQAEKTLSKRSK
Kind of test: Trypanosoma cruzi tyrosyl tRNA synthetase (TcYRS) _High Tyrosine SOP. Further: in the data most compounds retested in dose-response had high values. The test is classed as functional. Conditions: 30 µM.

Test [10] deals with T4, Tyrosyl-tRNA synthetase, putative (Trypanosoma cruzi (strain CL Brener)). Put plainly: Trypanosoma cruzi tyrosyl tRNA synthetase (TcYRS) SOP. The test is classed as functional. Conditions: 30 µM.
In test [11] the target is Chromo domain-containing protein 1 (Saccharomyces cerevisiae (strain ATCC 204508 / S288c) (Baker's yeast)) (UniProt P32657). Kind of test: ScCHD-1 Enzyme Inhibition Assay. Further: in the data most compounds retested in dose-response had high values. The test is classed as functional. Conditions: 30 µM.

For part of these data: Entries with a potency or affinity are not part of this list.

Sequence of Protein translocase subunit SecA (Escherichia coli (strain K12)) (P10408 whole entry): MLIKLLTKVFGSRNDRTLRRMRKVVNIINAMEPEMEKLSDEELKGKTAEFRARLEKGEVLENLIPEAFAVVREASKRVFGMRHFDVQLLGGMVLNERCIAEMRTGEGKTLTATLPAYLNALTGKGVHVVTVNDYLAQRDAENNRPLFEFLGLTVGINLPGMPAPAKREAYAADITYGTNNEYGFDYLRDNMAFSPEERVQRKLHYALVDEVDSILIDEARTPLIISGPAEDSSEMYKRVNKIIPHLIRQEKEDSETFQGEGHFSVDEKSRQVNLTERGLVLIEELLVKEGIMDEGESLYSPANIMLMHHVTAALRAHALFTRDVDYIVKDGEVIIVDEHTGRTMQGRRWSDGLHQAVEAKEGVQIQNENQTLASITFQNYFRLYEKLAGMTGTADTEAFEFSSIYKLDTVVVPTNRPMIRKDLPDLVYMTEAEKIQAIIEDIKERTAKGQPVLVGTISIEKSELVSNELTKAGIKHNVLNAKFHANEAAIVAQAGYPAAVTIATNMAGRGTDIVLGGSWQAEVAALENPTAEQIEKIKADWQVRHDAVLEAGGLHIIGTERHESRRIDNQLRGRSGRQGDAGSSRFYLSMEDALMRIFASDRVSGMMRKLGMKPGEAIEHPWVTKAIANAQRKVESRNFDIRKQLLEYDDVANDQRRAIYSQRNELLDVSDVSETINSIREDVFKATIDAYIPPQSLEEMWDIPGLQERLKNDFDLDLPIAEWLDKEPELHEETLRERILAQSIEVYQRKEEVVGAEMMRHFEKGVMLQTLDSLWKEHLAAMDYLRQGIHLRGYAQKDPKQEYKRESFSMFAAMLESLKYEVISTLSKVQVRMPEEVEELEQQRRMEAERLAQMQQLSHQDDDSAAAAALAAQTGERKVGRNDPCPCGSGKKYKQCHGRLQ
Sequence of Sialic acid-binding Ig-like lectin 9 (Homo sapiens) (Q9Y336 whole entry): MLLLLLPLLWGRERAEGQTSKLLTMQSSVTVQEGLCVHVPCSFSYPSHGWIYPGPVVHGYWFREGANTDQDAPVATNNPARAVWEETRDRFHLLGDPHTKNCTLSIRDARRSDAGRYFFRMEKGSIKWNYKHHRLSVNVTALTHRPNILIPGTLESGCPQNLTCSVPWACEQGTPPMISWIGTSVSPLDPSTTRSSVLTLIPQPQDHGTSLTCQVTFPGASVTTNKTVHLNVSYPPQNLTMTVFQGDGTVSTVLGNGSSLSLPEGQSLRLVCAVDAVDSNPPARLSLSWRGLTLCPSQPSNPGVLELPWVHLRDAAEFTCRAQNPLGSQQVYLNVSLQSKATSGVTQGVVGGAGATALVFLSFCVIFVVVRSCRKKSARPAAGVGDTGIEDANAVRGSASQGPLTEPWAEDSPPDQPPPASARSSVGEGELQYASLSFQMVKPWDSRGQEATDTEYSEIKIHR
Sequence of Chromo domain-containing protein 1 (Saccharomyces cerevisiae (strain ATCC 204508 / S288c) (Baker's yeast)) (P32657 whole entry, the tested form may be a part): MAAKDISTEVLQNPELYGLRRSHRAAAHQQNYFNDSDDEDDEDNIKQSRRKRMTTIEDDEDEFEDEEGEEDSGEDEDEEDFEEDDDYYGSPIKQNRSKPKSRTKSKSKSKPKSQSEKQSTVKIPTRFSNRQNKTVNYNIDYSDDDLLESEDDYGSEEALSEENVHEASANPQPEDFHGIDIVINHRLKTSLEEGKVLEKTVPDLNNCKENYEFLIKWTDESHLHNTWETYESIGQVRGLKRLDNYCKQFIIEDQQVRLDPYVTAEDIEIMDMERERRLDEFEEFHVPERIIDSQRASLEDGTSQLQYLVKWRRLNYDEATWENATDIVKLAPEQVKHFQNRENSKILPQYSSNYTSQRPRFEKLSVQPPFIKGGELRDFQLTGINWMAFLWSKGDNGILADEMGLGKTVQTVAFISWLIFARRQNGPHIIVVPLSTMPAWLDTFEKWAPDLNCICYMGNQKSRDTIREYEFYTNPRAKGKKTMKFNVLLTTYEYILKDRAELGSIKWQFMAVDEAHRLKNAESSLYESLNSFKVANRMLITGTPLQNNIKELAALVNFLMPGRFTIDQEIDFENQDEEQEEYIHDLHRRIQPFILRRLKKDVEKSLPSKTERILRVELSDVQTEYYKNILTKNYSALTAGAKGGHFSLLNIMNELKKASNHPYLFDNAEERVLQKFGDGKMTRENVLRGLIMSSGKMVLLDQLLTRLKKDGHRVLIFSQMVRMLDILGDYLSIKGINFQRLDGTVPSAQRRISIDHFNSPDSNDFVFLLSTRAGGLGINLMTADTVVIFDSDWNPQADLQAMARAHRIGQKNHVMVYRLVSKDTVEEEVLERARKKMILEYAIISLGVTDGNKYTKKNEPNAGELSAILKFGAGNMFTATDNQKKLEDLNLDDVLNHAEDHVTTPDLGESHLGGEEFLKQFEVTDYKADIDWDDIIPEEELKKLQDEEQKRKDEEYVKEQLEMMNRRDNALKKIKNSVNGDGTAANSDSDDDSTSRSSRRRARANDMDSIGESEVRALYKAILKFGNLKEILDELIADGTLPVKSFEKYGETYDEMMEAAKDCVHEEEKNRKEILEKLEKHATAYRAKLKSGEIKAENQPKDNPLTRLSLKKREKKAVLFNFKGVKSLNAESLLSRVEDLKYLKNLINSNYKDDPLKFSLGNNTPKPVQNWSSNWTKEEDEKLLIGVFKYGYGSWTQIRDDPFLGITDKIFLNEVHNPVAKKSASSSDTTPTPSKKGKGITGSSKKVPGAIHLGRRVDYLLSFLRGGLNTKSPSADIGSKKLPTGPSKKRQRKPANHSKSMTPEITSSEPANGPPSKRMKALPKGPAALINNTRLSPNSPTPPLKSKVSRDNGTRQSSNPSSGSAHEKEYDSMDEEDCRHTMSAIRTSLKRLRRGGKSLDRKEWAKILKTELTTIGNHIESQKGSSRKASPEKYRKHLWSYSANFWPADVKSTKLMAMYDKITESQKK

Turning to `Cc1nc(CN(C)C2CCN(Cc3ccc4c(c3)OCCO4)C2)no1` (centres undefined), the Percent Effect in [1] is -7.11%; in [2], 13%; in [3], -0.861%; in test [4], -3.18%; in [5], 5.39%; in test [6], 1.9%. Moreover, the Percent Effect in test [7] is 2.83%; in test [8] it was -7.46%; in test [9] it was 5.71%; in test [10] it was 11.8%; in [11] it was -17.4%.
As to `NC(=O)c1ccc(N2CCCCC2)c(NC(=O)c2cncc(Br)c2)c1`, the Percent Effect in test [1] is -3.53%; in [2], 5.2%; in test [3], 10.4%; in [4], 12.7%; in test [5], 2.06%; in test [6], -78.6%. The Percent Effect in test [7] was 12.5%; in [8] it was 35.7%; in test [9] it was 3.23%; in [10] it was 11.1%; in test [11], -2.92%.
For `CN(Cc1ccsc1)C(=O)c1cccc(F)c1`, the Percent Effect in [1] is -5.35%; in test [2] it was 20.8%; in test [3] it was 1.32%; in test [4], 3.27%; in test [5], -2.06%; in [6] it was -1.07%. In addition, the Percent Effect is 5.74% in [7]; 9.71% in test [8]; 3.88% in [9]; 19.5% in [10]; -9.1% in test [11].
Consider `CCSCCC(=O)Nc1ncn(CC(=O)NCc2ccccc2)n1`, for which the Percent Effect in [1] was -4.92%; in test [2], 16%; in test [3] it was -4.62%; in [4] it was 16.7%; in test [5], 8.86%; in [6], 3.65%. Also, the Percent Effect was 25.1% in [7]; 5.59% in [8]; 12.6% in [9]; 28.4% in test [10]; -2.42% in test [11].
For the molecule `CCc1nc(CN2CCCN(c3ncnc4ccccc34)CC2)no1`, the Percent Effect was 0.435% in [1]; 13% in [2]; -3.4% in test [3]; 2.9% in test [4]; 4.03% in test [5]; -12.4% in test [6]. In addition, the Percent Effect in test [7] is 18.3%; in test [8] it was 74.7%; in test [9], 3.23%; in test [10], 16.1%; in test [11], -2.22%.
Take `Cc1nc[nH]c1-c1nc2cc(S(=O)(=O)N3CCCC3)ccc2n1C`: the Percent Effect in test [1] is -4.38%; in test [2] it was 11%; in [3], 12.9%; in [4], 8.67%; in test [5], 6.86%; in test [6] it was 20%. In addition, the Percent Effect in test [7] is 8.16%; in test [8], 24.3%; in [9], 7.53%; in test [10], 17.5%; in test [11], -5.76%.
In the case of `O=C(NC1CC1)c1cc(NC(=O)N2CCCC(O)C2)ccc1Cl` (centres undefined), the Percent Effect in [1] was -1.73%; in [2], 11%; in [3] it was 1.28%; in test [4], 3.66%; in test [5] it was -5.36%; in [6], 1.6%. The Percent Effect in [7] is 16.4%; in test [8], -0.927%; in test [9], 6.25%; in [10], 13.6%; in [11] it was 1.44%.
`CCN(CC)C(=O)c1ccn(COc2cc(C)cc(C)c2)n1`: the Percent Effect was -0.199% in test [1]; 22.7% in [2]; -7.15% in test [3]; 1.4% in test [4]; -0.982% in [5]; -5.81% in test [6]. Also, the Percent Effect in [7] was 14.1%; in test [8], 41.2%; in test [9], 4.23%; in test [10], 12.8%; in test [11], -12.1%.
In the case of `Cn1cc(CN2CCn3c(CNC(=O)c4cccn4C)cnc3C2)cn1`, the Percent Effect was 1.54% in test [1]; 10.7% in [2]; -1.53% in test [3]; 26.8% in [4]; -0.193% in test [5]; -52.1% in test [6]. The Percent Effect in test [7] is 14%; in test [8], 0.903%; in [9] it was 7.29%; in [10] it was 22.5%; in test [11] it was -7.88%.
